Measured values reported in the supplement of paper PMC12024424.
Counter-ions that a name gives are not always drawn.

tested on: Staphylococcus aureus Sa2 (MRSA, cystic fibrosis isolate); test: growth reduction vs untreated control (viable cell count); higher = stronger antibacterial activity; extreme values may be limits of the assay; details: 0.1 mM; 24 h
Experimental: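 Single-dose screen of the MedChem Express Drug Repurposing Library (0.1 mM, 1% DMSO) against planktonic MRSA S. aureus Sa2 (CF isolate) in TSB in 96-well plates, 37 °C aerobic, 24 h. Assays were run in triplicate and repeated twice.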

Row | SMILES | growth reduction
1 | COc1cccc2c1cc([N+](=O)[O-])c1c(C(=O)O)cc3c(c12)OCO3 [Aristolochic acid A] | 100%
2 | O=C(CNC(=O)c1ccc(C2=NOC(c3cc(Cl)cc(C(F)(F)F)c3)(C(F)(F)F)C2)c2ccccc12)NCC(F)(F)F (stereo not drawn) [Afoxolaner] | 98%
3 | O=c1[nH]c2ccccc2n1C1CCN(CCCC(c2ccc(F)cc2)c2ccc(F)cc2)CC1 [Pimozide] | 98%
4 | Cc1cc2c(C(C)C)c(O)c(O)c(C=O)c2c(O)c1-c1c(C)cc2c(C(C)C)c(O)c(O)c(C=O)c2c1O [Gossypol] | 100%
5 | CCNC1=Nc2ccc(Cl)cc2C(C)(c2ccccc2)O1 (stereo not drawn) [Etifoxine] | 100%
6 | CC[C@H](C)C1O[C@]2(C=C[C@@H]1C)C[C@@H]1C[C@@H](C/C=C(\C)[C@@H](O[C@H]3C[C@H](OC)[C@@H](O[C@H]4C[C@H](OC)[C@H](NC)[C@H](C)O4)[C@H](C)O3)[C@@H](C)/C=C/C=C3\CO[C@@H]4[C@H](O)C(C)=C[C@@H](C(=O)O1)[C@]34O)O2 (stereo partly drawn) [Emamectin (Benzoate)] | 100%
7 | Cc1cc2c(C(C)C)c(O)c(O)c(C=O)c2c(O)c1-c1c(C)cc2c(C(C)C)c(O)c(O)c(C=O)c2c1O [Gossypol (acetic acid)] | 100%
8 | O=c1c2ccccc2[se]n1-c1ccccc1 [Ebselen] | 100%
9 | Fc1ccc(C(OCCN2CCN(CCCc3ccccc3)CC2)c2ccc(F)cc2)cc1 [Vanoxerine (dihydrochloride)] | 99%
10 | Cc1cc2c(C(C)C)c(O)c(O)c(C=O)c2c(O)c1-c1c(C)cc2c(C(C)C)c(O)c(O)c(C=O)c2c1O [(R)-(-)-Gossypol acetic acid] | 100%
11 | c1ccc2c(c1)Sc1ccccc1N2CC1CN2CCC1CC2 (stereo not drawn) [Mequitazine] | 96%
12 | O=C(O)c1nn(Cc2ccc(Cl)cc2Cl)c2ccccc12 [Lonidamine] | 90%
13 | C[S+]([O-])CCCCN=C=S (stereo not drawn) [Sulforaphane] | 100%
